PubChem BioAssay (Tox21)
Values without a mark were called inactive. Inconclusive results are not listed. A call without a number means that no potency is given here. Active and inactive are the calls of the source. Unless noted, the call rests on the fitted dose curve; in most records, active means well fitted curve in the direction sought with a large enough effect in the repeat runs; inconclusive means weak or mixed curves; inactive means no such curve, though single readings can be large; an effect the other way counts as inactive or inconclusive.

What was measured:
[1] = target: Thyrotropin receptor (Homo sapiens) (UniProt P16473); assay: qHTS assay to identify small molecule antagonists of the thyroid stimulating hormone receptor (TSHR) signaling pathway (AID 1259385; calls by dose curve; further: nearly all actives have a fitted effect of over 20% in size)
Method in brief: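 TSHR-HEK293 cells were plated and held 18 h at 37C/5% CO2, then given compound plus Ro20-1724 and stimulated with TSH at 1.5 ng/mL final. After 30 min at room temperature, cAMP was detected with cAMP-d2/anti-cAMP-cryptate (1 h) by fluorescence.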

[2] = target: Progesterone receptor (Homo sapiens) (UniProt P06401); assay: qHTS assay to identify small molecule agonists of the progesterone receptor (PR) signaling pathway (AID 1346784; calls by dose curve; further: nearly all actives have a fitted effect of over 30% in size)
Method in brief: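 PR-UAS-bla HEK 293T cells (beta-lactamase reporter under UAS) in 2% charcoal-stripped FBS, dosed with 23 nL compound after 6 hr, incubated 16hr at 37C. LiveBLAzer B/G FRET substrate added, fluorescence read after 2 hours.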

[3] = target: Progesterone receptor (Homo sapiens) (UniProt P06401); assay: qHTS assay to identify small molecule antagonists of the progesterone receptor (PR) signaling pathway (AID 1346795; active means well fitted inhibition curve with a large enough effect in the signal ratio in the repeat runs, not every such curve was filed as active; the % refers to the signal ratio; further: potency means the concentration at half of the fitted maximal effect)
Method in brief: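 PR-UAS-bla HEK293T cells with beta-lactamase reporter under UAS control, in 2% charcoal-stripped FBS, treated with compounds plus 1 nM promegestone (R5020, final) for 16 hr at 37C. Read-out: FRET beta-lactamase substrate fluorescence after 2 hr at room temperature.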

[4] = qHTS assay to identify small molecule antagonists of the progesterone receptor (PR) signaling pathway - cell viability counter screen (AID 1346798); further: series mostly up to about 92 µM; nearly all actives have a fitted effect of over 50% in size
Method in brief: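 PR-UAS-bla HEK293T cells, 3,000/well in 2% charcoal-stripped FBS medium, dosed with compounds plus R5020 agonist and incubated 16 h at 37C. Viability then measured in the same wells by CellTiter-Glo luminescence after 30 min at RT.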

[5] = qHTS assay to identify small molecule agonists of the progesterone receptor (PR) signaling pathway - cell viability counter screen (AID 1346799; calls by dose curve; further: nearly all actives have a fitted effect of over 45% in size)
Method in brief: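 Counter screen in the PR-UAS-bla HEK293T wells (2% charcoal-stripped FBS, 16 h compound exposure at 37 C) after the bla read. CellTiter-Glo added, 30 min at room temperature, luminescence read as cell viability.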

[6] = qHTS assay to identify small molecule antagonists of the TGF-beta/Smad signaling pathway - cell viability counter screen (AID 1346824); further: nearly all actives have a fitted effect of over 50% in size
Method in brief: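 SBE-bla HEK 293T cells were plated overnight at 37 C, then given compounds in DMSO plus TGF-beta1 (added as 0.25 ng/mL solution) for 5 hr. After the bla read, CellTiter-Glo was added to the same wells and luminescence read after 30 min at room temperature.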

[7] = qHTS assay to identify small molecule agonists of the TGF-beta/Smad signaling pathway - cell viability counter screen (AID 1346829); further: top concentration of the series differs between compounds; nearly all actives have a fitted effect of over 45% in size
Method in brief: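 Luminescence from CellTiter-Glo, read after a 30 min room-temperature incubation, gives cell viability of SBE-bla HEK 293T cells treated 5 hr with compounds at 37 C.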

[8] = target: Thyrotropin-releasing hormone receptor (Homo sapiens) (UniProt P34981); assay: qHTS assay to identify small molecule agonists of the thyrotropin-releasing hormone receptor (TRHR) signaling pathway (AID 1346891; calls by dose curve; further: series mostly up to about 58 µM)
Method in brief: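 HEK293 cells expressing TRHR plated 18 h at 37 C/5% CO2, calcium dye-loaded 2 h at 37 C, then compound added (agonist mode); kinetic calcium fluorescence read 3 min at 1 s intervals; 15 concentrations in triplicate.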

[9] = Human pregnane X receptor (PXR) small molecule agonists, qHTS cell viability counter screen (AID 1346977); further: nearly all actives have a fitted effect of over 50% in size
Method in brief: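 PXR-Luc HepG2 cells (2,000/well, 5% charcoal-stripped FBS) preincubated 5 hr, then exposed to compounds 24 hr at 37 C. Viability read in the same wells by CellTiter-Fluor fluorescence, reagent added at 23 hr, 1 hr incubation.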

[10] = Caspase-3/7 induction in HepG2 cells by small molecules, qHTS assay (AID 1346978); further: nearly all actives have a fitted effect of over 15% in size
Method in brief: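 Wild-type HepG2 cells (2,000/well) were settled 5 h at 37 C, 5% CO2, then exposed to compounds in DMSO for 17 h. Caspase-3/7 activity was read by luminescence 30 min after adding Caspase-Glo 3/7 reagent at room temperature.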

[11] = Caspase-3/7 induction in CHO-K1 cells by small molecules, qHTS assay (AID 1346980); further: nearly all actives have a fitted effect of over 15% in size
Method in brief: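 Wild-type cells were seeded at 1,500 per well and settled 5 hr at 37 C, 5% CO2, then exposed to DMSO-dissolved compounds for 17 hr. Caspase-Glo 3/7 reagent was added, and luminescence was read after 30min at room temperature.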

[12] = target: Nuclear receptor subfamily 1 group I member 2 (Homo sapiens) (UniProt O75469); assay: Human pregnane X receptor (PXR) small molecule agonists, qHTS assay (AID 1346982); further: nearly all actives have a fitted effect of over 35% in size; further: potency means the concentration at half of the fitted maximal effect
Method in brief: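 Compound-induced hPXR transactivation of a CYP3A4 luciferase reporter was scored in HepG2 PXR-Luc cells over 24 hr at 37 C, 5% CO2, by luminescence.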

[13] = qHTS assay to identify small molecule agonists of the estrogen receptor alpha (ER-alpha) signaling pathway in the presence of an antagonist - cell viability counter screen (AID 1259386);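 further: series mostly up to about 92 µM; cells exposed to compounds for 22 h at 37 °C before the viability read; nearly all actives have a fitted effect of over 30% in size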
Method in brief: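 Viability counter screen using VM7Luc4E2 (full-length ER-alpha, four ERE-luciferase). The cells were treated with compounds alongside ICI-182,780 10.0nM for 22hr, and live-cell protease fluorescence was quantified with CellTiter-Fluor.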

[14] = qHTS assay to identify small molecule agonists of the TGF-beta/Smad signaling pathway (AID 1346859; active means well fitted activation curve with a large enough effect in the signal ratio in the repeat runs, not every such curve was filed as active; the % refers to the signal ratio; further: series mostly up to about 77 µM)
Method in brief: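 SBE-bla HEK293T cells plated overnight, then compound exposure for 5 h at 37 C. Beta-lactamase reporter read with LiveBLAzer B/G FRET substrate after 2 h at room temperature, fluorescence at 405 nm excitation, 460/530 nm emission.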

[15] = target: Thyrotropin-releasing hormone receptor (Homo sapiens) (UniProt P34981); assay: qHTS assay to identify small molecule antagonists of the thyrotropin-releasing hormone receptor (TRHR) signaling pathway (AID 1346877; active means well fitted inhibition curve with a large enough effect in the repeat runs, not every such curve was filed as active; further: series mostly up to about 51 µM)
Method in brief: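 Following an 18 h incubation at 37 °C and a 2 h calcium dye load, TRHR-HEK293 cells were exposed to compound (5 min, room temperature) and challenged with TRH, 1 nM final.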

[16] = Caspase-3/7 induction in CHO-K1 cells by small molecules, qHTS cell viability counter screen (AID 1346979); further: nearly all actives have a fitted effect of over 35% in size; further: potency means the concentration at half of the fitted maximal effect
Method in brief: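 Wild-type CHO-K1 cells (1,500/well) treated with compound after 5 h plating; after 16 h at 37C, viability read as CellTiter-Fluor fluorescence following 1 h reagent incubation, in the same wells as the caspase read.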

[17] = Caspase-3/7 induction in HepG2 cells by small molecules, qHTS cell viability counter screen (AID 1346981); further: nearly all actives have a fitted effect of over 30% in size; further: potency means the concentration at half of the fitted maximal effect
Method in brief: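 Viability determined by CellTiter-Fluor fluorescence in HepG2 wells also used for the luminescent Caspase-Glo 3/7 read. Compounds were present for 16 hr at 37 C, 5% CO2 before reagent addition.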

[18] = target: Nuclear receptor subfamily 1 group I member 2 (Homo sapiens) (UniProt O75469); assay: CYP3A4 induction through human pregnane X receptor (PXR) by small molecules, qHTS assay (AID 1346984); further: nearly all actives have a fitted effect of over 40% in size
Method in brief: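 Readings come from a luciferase reporter: DPX-2 cells, which are HepG2 cotransfected with PXR and a CYP3A4-promoter construct, were exposed to test compounds for 24 h at 37C before One-Glo detection.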

[19] = target: Nuclear receptor subfamily 1 group I member 2 (Homo sapiens) (UniProt O75469); assay: Human pregnane X receptor (PXR) activation by small molecules, qHTS assay (AID 1346985); further: nearly all actives have a fitted effect of over 40% in size; further: potency means the concentration at half of the fitted maximal effect
Method in brief: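 DPX-2 cells (HepG2 co-transfected with a PXR response element and a CYP3A4-promoter luciferase construct) were seeded at 2,000 per well, rested 5 hr at 37C, then exposed to DMSO-dissolved compounds for 24 hr. Activation was read as luciferase luminescence.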

Sequence of Thyrotropin-releasing hormone receptor (Homo sapiens) (P34981 whole entry, looked up): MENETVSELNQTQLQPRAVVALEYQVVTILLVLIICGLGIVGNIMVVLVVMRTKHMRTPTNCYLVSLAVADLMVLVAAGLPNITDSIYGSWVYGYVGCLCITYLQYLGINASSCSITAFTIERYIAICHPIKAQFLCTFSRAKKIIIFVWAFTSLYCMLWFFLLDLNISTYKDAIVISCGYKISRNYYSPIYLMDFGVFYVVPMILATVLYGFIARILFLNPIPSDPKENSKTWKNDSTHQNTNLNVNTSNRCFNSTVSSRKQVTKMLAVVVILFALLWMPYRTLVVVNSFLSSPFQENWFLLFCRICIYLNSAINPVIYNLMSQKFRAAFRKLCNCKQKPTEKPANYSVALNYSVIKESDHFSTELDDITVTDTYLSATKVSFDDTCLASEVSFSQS
Sequence of Thyrotropin receptor (Homo sapiens) (P16473 whole entry, looked up): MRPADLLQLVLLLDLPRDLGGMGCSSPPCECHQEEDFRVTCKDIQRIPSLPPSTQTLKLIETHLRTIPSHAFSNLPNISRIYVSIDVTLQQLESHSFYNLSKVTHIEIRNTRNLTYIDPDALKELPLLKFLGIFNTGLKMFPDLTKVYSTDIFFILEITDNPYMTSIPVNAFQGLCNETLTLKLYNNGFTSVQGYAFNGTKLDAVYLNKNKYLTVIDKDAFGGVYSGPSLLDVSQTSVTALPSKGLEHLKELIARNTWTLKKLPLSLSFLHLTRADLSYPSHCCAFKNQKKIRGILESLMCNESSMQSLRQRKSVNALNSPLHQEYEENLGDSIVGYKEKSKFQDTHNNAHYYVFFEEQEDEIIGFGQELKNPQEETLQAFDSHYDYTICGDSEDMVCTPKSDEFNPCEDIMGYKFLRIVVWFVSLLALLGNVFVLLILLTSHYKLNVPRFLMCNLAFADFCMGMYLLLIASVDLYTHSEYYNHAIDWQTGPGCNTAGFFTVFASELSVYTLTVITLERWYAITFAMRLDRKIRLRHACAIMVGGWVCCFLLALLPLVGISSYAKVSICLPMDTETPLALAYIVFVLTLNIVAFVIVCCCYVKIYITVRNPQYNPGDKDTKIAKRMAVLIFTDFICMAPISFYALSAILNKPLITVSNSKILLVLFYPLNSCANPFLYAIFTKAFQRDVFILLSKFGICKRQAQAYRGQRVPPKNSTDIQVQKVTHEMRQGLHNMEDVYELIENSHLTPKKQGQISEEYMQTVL
Sequence of Nuclear receptor subfamily 1 group I member 2 (Homo sapiens) (O75469 whole entry, looked up): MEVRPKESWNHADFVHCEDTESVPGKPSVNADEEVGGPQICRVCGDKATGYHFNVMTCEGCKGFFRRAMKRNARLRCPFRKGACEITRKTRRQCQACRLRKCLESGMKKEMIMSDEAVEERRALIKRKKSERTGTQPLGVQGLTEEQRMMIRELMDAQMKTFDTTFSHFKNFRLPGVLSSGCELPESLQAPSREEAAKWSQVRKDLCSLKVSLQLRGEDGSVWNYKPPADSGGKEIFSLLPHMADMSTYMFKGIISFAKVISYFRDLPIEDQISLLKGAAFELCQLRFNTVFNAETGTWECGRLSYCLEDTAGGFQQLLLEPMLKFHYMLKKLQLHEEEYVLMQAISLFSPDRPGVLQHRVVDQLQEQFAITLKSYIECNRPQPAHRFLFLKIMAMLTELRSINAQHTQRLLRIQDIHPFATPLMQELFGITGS
Sequence of Progesterone receptor (Homo sapiens) (P06401 whole entry, looked up): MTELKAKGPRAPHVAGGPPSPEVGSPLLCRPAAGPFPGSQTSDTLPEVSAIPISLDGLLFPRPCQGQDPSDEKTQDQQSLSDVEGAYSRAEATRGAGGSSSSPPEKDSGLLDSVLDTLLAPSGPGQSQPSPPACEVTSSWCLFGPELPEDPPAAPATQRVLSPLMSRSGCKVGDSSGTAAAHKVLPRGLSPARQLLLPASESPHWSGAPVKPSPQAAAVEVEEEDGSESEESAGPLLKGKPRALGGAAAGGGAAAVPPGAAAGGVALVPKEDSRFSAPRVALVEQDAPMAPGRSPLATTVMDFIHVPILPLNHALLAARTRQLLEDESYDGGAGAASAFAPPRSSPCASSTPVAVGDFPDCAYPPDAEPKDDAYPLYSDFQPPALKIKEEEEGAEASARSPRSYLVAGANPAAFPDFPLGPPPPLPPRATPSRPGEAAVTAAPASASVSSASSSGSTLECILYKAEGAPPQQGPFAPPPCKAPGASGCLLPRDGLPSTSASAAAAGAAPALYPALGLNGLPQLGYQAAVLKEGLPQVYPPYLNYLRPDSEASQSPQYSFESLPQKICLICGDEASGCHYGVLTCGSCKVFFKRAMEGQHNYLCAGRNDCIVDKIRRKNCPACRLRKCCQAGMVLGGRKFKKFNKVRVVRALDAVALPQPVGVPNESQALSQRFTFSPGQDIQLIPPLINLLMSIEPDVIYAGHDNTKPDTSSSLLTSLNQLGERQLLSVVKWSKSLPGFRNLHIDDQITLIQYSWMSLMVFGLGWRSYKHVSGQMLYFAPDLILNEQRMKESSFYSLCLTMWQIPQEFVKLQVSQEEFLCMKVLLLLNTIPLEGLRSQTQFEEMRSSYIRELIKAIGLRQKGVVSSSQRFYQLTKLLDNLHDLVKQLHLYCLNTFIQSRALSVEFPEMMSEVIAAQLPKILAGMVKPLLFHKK

Row | Compound | outcome [1] | Potency [2] | Potency [3] | Potency [4] | Potency [5] | outcome [6] | outcome [7] | outcome [8] | Potency [9] | Potency [10] | outcome [11] | Potency [12] | Potency [13] | outcome [14] | outcome [15] | Potency [16] | Potency [17] | Potency [18] | Potency [19]
1 | CCOc1cc([N+](=O)[O-])c(OCC)cc1N1CCOCC1 | inactive | inactive | 27.3 µM (active) | inactive | inactive | inactive | inactive | inactive | inactive | inactive | inactive | 30.6 µM (active) | – | – | – | – | – | – | –
2 | NCCS | – | inactive | inactive | inactive | inactive | inactive | inactive | inactive | inactive | inactive | inactive | inactive | inactive | inactive | inactive | inactive | inactive | inactive | inactive
3 | Cc1ccsc1/C=C/C1=NCCCN1C | – | inactive | inactive | inactive | inactive | inactive | inactive | inactive | inactive | inactive | inactive | inactive | inactive | inactive | inactive | inactive | inactive | inactive | inactive
4 | COc1ccc2c(c1OC)C(=O)O[C@@H]2[C@H]1c2c(cc3c(c2OC)OCO3)CCN1C | inactive | inactive | inactive | inactive | inactive | inactive | inactive | inactive | – | inactive | inactive | – | – | inactive | inactive | 13.3 µM (active) | 15 µM (active) | inactive | 22.4 µM (active)
5 | CC(C)C(=O)OCCc1ccccc1 | inactive | – | – | inactive | inactive | inactive | inactive | inactive | inactive | inactive | inactive | – | inactive | inactive | inactive | inactive | inactive | – | –
6 | CC(COC(C)(C)C)OCCCO (stereo not given) | inactive | – | inactive | inactive | – | inactive | inactive | inactive | inactive | inactive | inactive | inactive | inactive | inactive | inactive | – | inactive | – | –
7 | C=C(C)C(=O)OCCNC(C)(C)C | inactive | inactive | – | – | – | – | – | inactive | inactive | – | inactive | inactive | inactive | inactive | inactive | inactive | inactive | – | –
8 | CCOC(=O)c1ncn2c1CN(C)C(=O)c1cc(F)ccc1-2 | inactive | – | – | inactive | inactive | – | inactive | – | inactive | inactive | inactive | inactive | inactive | inactive | – | inactive | inactive | – | –
9 | CCCCN | – | inactive | inactive | inactive | inactive | inactive | inactive | inactive | inactive | inactive | inactive | inactive | inactive | inactive | inactive | – | inactive | – | –
